Active and inactive are the calls of the source. The calls were made as follows: active = hit-call score of the fitted dose curve at least 0.9, where 1 is the maximum; inactive = score below 0.9.
What was measured:
Settings in all cases: mRNA level, 48 h; actives raise or lower the signal
[1] = read-out: matrix metalloproteinase-3 (MMP3), MMP3 (gene 4314); assay: LTEA_HepaRG_MMP3: Life Technologies and Expression Analysis (LTEA) Assay for matrix metalloproteinase-3 (MMP3) using HepaRG (AID 2283519)
How it was run: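 qRT-PCR read-out of MMP3 mRNA (normalised to three housekeeping genes) in HepaRG liver cells after 48 h chemical exposure; 8-point half-log series, top 100 uM, 0.5% DMSO vehicle. Bidirectional curve fitting against DMSO baseline.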

[2] = read-out: Paternally Expressed 10 (PEG10), PEG10 (gene 23089); assay: LTEA_HepaRG_PEG10: Life Technologies and Expression Analysis (LTEA) Assay for Paternally Expressed 10 (PEG10) using HepaRG (AID 2283520);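 as to AC50: differentiated HepaRG human liver cells in serum-free induction medium with 0.5% DMSO; PEG10 transcript by qRT-PCR normalised to ACTB GAPDH and POLR2A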
How it was run: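 PEG10 transcript measured by Fluidigm qRT-PCR, normalized to three housekeeping genes, in HepaRG cells treated 48 h (highest 100 uM, half-log steps, 0.5% DMSO vehicle). Cells plated 48 h before switching to serum-free induction medium.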

[3] = read-out: Protein phosphatase 2A (PPP2R4), PTPA (gene 5524); assay: LTEA_HepaRG_PPP2R4: Life Technologies and Expression Analysis (LTEA) Assay for Protein phosphatase 2A (PPP2R4) using HepaRG (AID 2283522)
How it was run: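 Expression was quantified by Fluidigm qRT-PCR normalised to three housekeeping genes after 48 h treatment. Human HepaRG cells received an 8-point series from 100 µM downward by half-logs, in duplicate with 0.5% DMSO vehicle and 1 mM phenobarbital as induction control.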

[4] = read-out: Phosphatase and tensin (PTEN), PTEN (gene 5728); assay: LTEA_HepaRG_PTEN: Life Technologies and Expression Analysis (LTEA) Assay for Phosphatase and tensin (PTEN) using HepaRG (AID 2283523)
How it was run: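 HepaRG, 48 h exposure, 8-pt half-log series from 100 uM top, 0.5% DMSO vehicle, duplicates. Readout: Fluidigm qRT-PCR of PTEN transcript; housekeeping normalization (ACTB, GAPDH, POLR2A). Gain or loss fitted relative to DMSO baseline.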

[5] = read-out: solute carrier (SLC22A1), SLC22A1 (gene 6580); assay: LTEA_HepaRG_SLC22A1: Life Technologies and Expression Analysis (LTEA) Assay for solute carrier (SLC22A1) using HepaRG (AID 2283524);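 as to AC50: differentiated human HepaRG liver cells in serum-free induction medium; TaqMan qRT-PCR normalized to ACTB GAPDH and POLR2A housekeeping genes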
How it was run: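 qRT-PCR readout (TaqMan, Fluidigm arrays) of SLC22A1 transcript, normalized to three housekeeping genes; bidirectional curve fit relative to 0.5% DMSO vehicle. Differentiated human HepaRG cells, 48 h chemical exposure, top concentration 100 uM, half-log steps, eight points.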

[6] = read-out: NAD(P)H dehydrogenase [quinone] 1 (NQO1), NQO1 (gene 1728); assay: LTEA_HepaRG_NQO1: Life Technologies and Expression Analysis (LTEA) Assay for NAD(P)H dehydrogenase [quinone] 1 (NQO1) using HepaRG (AID 2283526)
How it was run: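 NQO1 transcript induction or loss measured by TaqMan qRT-PCR, referenced to three housekeeping genes and fitted bidirectionally against 0.5% DMSO. HepaRG cultures exposed 48 h, duplicate, eight-point half-log series, top 100 uM.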

[7] = read-out: Nuclear factor NF-kappa-B p105 subunit (Homo sapiens) (UniProt P19838); assay: LTEA_HepaRG_NFKB1: Life Technologies and Expression Analysis (LTEA) Assay for Nuclear Factor Kappa B Subunit 1 (NFKB1) using HepaRG (AID 2283521);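 also: differentiated human HepaRG liver cells in serum-free induction medium; TaqMan qRT-PCR transcript normalised to ACTB GAPDH and POLR2A housekeeping genes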
How it was run: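 NFKB1 transcript was measured by TaqMan qRT-PCR on Fluidigm arrays, normalised to three housekeeping genes and fitted in both directions against 0.5% DMSO. HepaRG cells were dosed in duplicate for 48 h in serum-free induction medium, eight half-log steps from 100 uM.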

[8] = read-out: Pyruvate Dehydrogenase Kinase 4 (PDK4), PDK4 (gene 5166); assay: LTEA_HepaRG_PDK4: Life Technologies and Expression Analysis (LTEA) Assay for Pyruvate Dehydrogenase Kinase 4 (PDK4) using HepaRG (AID 2283525)
How it was run: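 HepaRG (human liver line), 48 h chemical exposure, 8-pt half-log CRC top 100 uM, 0.5% DMSO vehicle, duplicates. Readout: TaqMan qRT-PCR of PDK4 mRNA, housekeeping-normalized; gain/loss fit relative to DMSO baseline.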

[9] = read-out: MYC, MYC (gene 4609); assay: LTEA_HepaRG_MYC: Life Technologies and Expression Analysis (LTEA) Assay for MYC using HepaRG (AID 2283518)
How it was run: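 Expression changes were scored by TaqMan qRT-PCR with ACTB, GAPDH and POLR2A normalization. Cultures in serum-free induction medium received duplicate 8-point concentration series, highest 100 uM, for 48 h; DMSO (0.5%) served as baseline.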

Measured: AC50

Nuclear factor NF-kappa-B p105 subunit (Homo sapiens), sequence (P19838 whole entry, looked up): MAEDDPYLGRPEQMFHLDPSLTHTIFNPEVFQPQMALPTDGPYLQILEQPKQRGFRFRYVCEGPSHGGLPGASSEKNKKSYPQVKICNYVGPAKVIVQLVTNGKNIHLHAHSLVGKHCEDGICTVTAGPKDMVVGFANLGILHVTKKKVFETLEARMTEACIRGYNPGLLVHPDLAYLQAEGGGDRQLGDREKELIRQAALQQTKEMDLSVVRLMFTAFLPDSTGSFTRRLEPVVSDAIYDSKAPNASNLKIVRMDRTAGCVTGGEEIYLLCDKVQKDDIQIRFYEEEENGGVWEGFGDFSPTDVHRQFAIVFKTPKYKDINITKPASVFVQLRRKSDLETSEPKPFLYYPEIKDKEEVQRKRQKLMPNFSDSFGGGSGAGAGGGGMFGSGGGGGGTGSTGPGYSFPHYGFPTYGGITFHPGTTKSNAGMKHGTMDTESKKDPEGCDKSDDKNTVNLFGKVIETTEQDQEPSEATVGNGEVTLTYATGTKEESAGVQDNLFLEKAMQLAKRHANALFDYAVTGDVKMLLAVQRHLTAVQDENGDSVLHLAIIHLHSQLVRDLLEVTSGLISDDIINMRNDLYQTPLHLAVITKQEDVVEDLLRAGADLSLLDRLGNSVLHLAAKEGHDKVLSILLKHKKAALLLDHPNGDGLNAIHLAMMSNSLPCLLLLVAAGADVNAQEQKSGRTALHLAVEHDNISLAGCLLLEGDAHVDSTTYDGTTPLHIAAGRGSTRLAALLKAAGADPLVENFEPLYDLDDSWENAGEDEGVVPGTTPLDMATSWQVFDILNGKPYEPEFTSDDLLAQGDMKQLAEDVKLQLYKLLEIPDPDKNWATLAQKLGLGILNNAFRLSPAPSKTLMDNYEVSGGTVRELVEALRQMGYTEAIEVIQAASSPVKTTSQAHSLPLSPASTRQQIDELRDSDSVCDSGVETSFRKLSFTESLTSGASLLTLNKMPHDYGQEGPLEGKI

C[Si](Cn1cncn1)(c1ccc(F)cc1)c1ccc(F)cc1
active: [1] 11.6 µM | [5] 63.1 µM
inactive: [2] | [3] | [4] | [6]

C#CC(C)(C)NC(=O)c1cc(Cl)cc(Cl)c1
inactive: [1] | [7] | [3] | [4] | [5] | [8] | [6]

CC1=NNC(=O)N(/N=C/c2cccnc2)C1
inactive: [9] | [1] | [7] | [3] | [4] | [5] | [6]

CON=C(C(=O)OC)c1ccccc1CON=C(C)c1cccc(C(F)(F)F)c1
inactive: [9] | [1] | [7] | [3] | [4] | [8] | [6]
active: [5] 50 µM

CCC(=O)Nc1ccc(Cl)c(Cl)c1
active: [2] 65 µM | [5] 50 µM
inactive: [1] | [3] | [4] | [8] | [6]

CCc1cccc(C)c1N(C(=O)CCl)C(C)COC (stereo not given)
inactive: [1] | [2] | [7] | [3] | [4] | [5] | [6]

C=C(C)[C@H]1Cc2c(ccc3c2O[C@@H]2COc4cc(OC)c(OC)cc4[C@@H]2C3=O)O1
active: [1] 14.3 µM | [3] 50 µM | [5] 1.95 µM | [8] 13.2 µM
inactive: [7] | [4] | [6]

CC[C@H](C)[C@H]1O[C@]2(C=C[C@@H]1C)C[C@@H]1C[C@@H](C/C=C(\C)[C@@H](O[C@H]3C[C@H](OC)[C@@H](O[C@H]4C[C@H](OC)[C@@H](NC)[C@H](C)O4)[C@H](C)O3)[C@@H](C)/C=C/C=C3\CO[C@@H]4[C@H](O)C(C)=C[C@@H](C(=O)O1)[C@]34O)O2
active: [9] 32 µM | [1] 92.9 µM | [3] 33.3 µM | [4] 23.5 µM | [5] 23.8 µM | [6] 31.7 µM

CCNc1nc(Cl)nc(NC(C)(C)C#N)n1
inactive: [9] | [1] | [3] | [4] | [5] | [6]

CCOP(=S)(OCC)Oc1ccc2c(C)c(Cl)c(=O)oc2c1
active: [5] 70 µM
inactive: [1] | [3] | [4] | [6]

CC(Oc1cccc(Cl)c1)C(=O)O (stereo not given)
inactive: [1] | [2] | [3] | [5] | [8] | [6]

CCCCSP(=O)(SCCCC)SCCCC
inactive: [1] | [3] | [4] | [6]
active: [5] 78.9 µM

CC(C)=CC1C(C(=O)OCN2C(=O)C3=C(CCCC3)C2=O)C1(C)C (stereo not given)
inactive: [1] | [3] | [4] | [5] | [6]

C#CCC1=C(C)C(OC(=O)C2C(C=C(C)C)C2(C)C)CC1=O (stereo not given)
active: [1] 81.9 µM | [5] 74.1 µM
inactive: [2] | [3] | [4] | [6]

CCCSP(=O)(OCC)Oc1ccc(Br)cc1Cl (stereo not given)
inactive: [9] | [1] | [7] | [3] | [4] | [5] | [6]

C[N+]1(C)CCCCC1
inactive: [1] | [7] | [3] | [4] | [5] | [8] | [6]

CCc1cnc(C2=NC(C)(C(C)C)C(=O)N2)c(C(=O)O)c1 (stereo not given)
inactive: [9] | [1] | [3] | [4] | [5] | [8] | [6]

CCOP(=O)(SC(C)CC)N1CCSC1=O (stereo not given)
active: [2] 26.2 µM
inactive: [1] | [3] | [4] | [5] | [6]

CC(COc1ccc(Oc2ccccc2)cc1)Oc1ccccn1 (stereo not given)
active: [5] 12.1 µM | [8] 25.4 µM
inactive: [1] | [7] | [3] | [4] | [6]

O=c1ccc(=O)[nH][nH]1
inactive: [1] | [2] | [7] | [3] | [4] | [5] | [8] | [6]

From PubChem BioAssay (EPA / NIEHS)
